NTR1 agonist: NTR1 (human) agonism. 330,000 tested, 0.17% active. activation, % at 20 µM. NTR1-U2OS beta-arrestin-GFP spot imaging, agonist mode. AID 493036. P30989;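 active = activation at or above 40% of the spot to cytoplasm intensity ratio, with at least 20 cells analyzed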;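 also: 0% = DMSO without peptide and 100% = 100 nM NTR1 peptide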
ANO1 activ: mouse TMEM16A channel activation, primary screen; AID 623877; 340,000 tested, 0.3% active; Q8BHY3; HEK293 TMEM16A/YFP-H148Q/I152L, iodide quench fluorescence; stronger effect = lower value; B-score at 10 µM;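 active = fluorescence-ratio B-score plate-corrected deviation score at least 3 library SD below zero, with starting fluorescence score within 5 deviations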;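 also: channel opened by trigger with iodide after compound preincubation; score built on the fluorescence ratio of max minus min over baseline; more negative score means more quench and so TMEM16A activation or potentiation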
Target sequence (Q8BHY3 whole entry, looked up): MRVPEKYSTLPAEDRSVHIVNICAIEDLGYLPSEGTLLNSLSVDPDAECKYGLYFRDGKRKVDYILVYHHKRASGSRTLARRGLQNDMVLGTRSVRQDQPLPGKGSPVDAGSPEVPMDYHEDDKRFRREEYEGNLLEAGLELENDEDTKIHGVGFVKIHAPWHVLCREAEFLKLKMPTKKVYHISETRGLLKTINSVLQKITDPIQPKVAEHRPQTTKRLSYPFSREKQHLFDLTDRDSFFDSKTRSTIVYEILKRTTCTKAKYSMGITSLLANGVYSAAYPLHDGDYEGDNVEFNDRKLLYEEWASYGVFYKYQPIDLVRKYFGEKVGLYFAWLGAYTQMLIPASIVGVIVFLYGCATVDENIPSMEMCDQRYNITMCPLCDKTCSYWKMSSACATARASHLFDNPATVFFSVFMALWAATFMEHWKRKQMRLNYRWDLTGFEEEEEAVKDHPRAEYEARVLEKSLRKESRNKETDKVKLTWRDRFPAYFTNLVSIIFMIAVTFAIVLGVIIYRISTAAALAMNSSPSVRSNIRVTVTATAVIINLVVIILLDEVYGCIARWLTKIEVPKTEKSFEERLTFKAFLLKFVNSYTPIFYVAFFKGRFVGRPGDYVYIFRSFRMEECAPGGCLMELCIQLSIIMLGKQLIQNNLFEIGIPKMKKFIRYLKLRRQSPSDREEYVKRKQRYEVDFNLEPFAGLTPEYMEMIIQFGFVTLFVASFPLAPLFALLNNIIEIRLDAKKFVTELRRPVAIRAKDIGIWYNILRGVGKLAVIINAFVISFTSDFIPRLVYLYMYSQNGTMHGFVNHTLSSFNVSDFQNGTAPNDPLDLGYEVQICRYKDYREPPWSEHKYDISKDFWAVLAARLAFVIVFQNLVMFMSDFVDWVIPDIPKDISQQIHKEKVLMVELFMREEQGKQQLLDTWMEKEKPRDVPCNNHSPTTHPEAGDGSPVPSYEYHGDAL
MEKK2wt PB1 HTS: raises or lowers MEK5 binding to wildtype human MEKK2 PB1 domain. 290,000 tested, 1.1% active. Q9Y2U5. AID 1531. binding response (% of control), % at 10 µM. bead flow cytometry, Alexa488-MEK5 binding to MEKK2 WT; actives lie on both sides; in the data active = binding response below about 67% or above about 130%
MEKK2 mut-MEK5: signal of MEK5 binding to mutant human MEKK2 PB1 domain | bead flow cytometry, Alexa488-MEK5 binding to MEKK2 mutant | percent response, % at 10 µM | 290,000 tested, 0.35% active; in the data active = percent response above about 24%, passing the limit was not always enough
MEKK3 PB1 HTS: modulators (inhibitors or enhancers) of MEK5 binding to human MEKK3 PB1 domain. 290,000 tested, 1.4% active. Q99759. bead-based flow cytometry, Alexa488-MEK5 binding to MEKK3; actives lie on both sides; 0 = blocked by unlabeled MEK5, 100 = vehicle. binding response (% of control), % at 10 µM. AID 1529;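 active = binding response more than 3 SD above or below the average of its plate-row segment, actives on both sides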;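 also: Alexa488 bead fluorescence after subtracting the streptavidin-only scavenger bead signal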
ANO1 block: blocks the mouse calcium-activated chloride channel TMEM16A; Q8BHY3; HEK293 TMEM16A/YFP iodide influx fluorescence, ionomycin; normalized B-score (activity score, 25-100; higher = stronger inhibition) at 10 µM; 310,000 tested, 1.2% active; AID 588511;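 active = ratio plate-corrected score three or more library SD toward inhibition, starting fluorescence score within five deviations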;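 also: score derived from kinetic fluorescence span divided by baseline fluorescence per well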
TMEM16A reconf: re-confirmation of mouse TMEM16A chloride channel inhibitors; shares compounds with ANO1 block; HEK293 TMEM16A/YFP-H148Q, iodide quench fluorescence; ionomycin added to raise cell calcium; inhibition, % at 10 µM; 2,300 tested, 39% active;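 active = mean duplicate percent inhibition, scaled so buffer wells are 0 and the reference blocker 100, over three buffer SD above buffer mean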
TMEM16A Ca cntr: counter-screen for TMEM16A inhibitors: effect on calcium mobilization; AID 652231; shares compounds with ANO1 block; 2,300 tested, 2% active; calcium response (% of ionomycin), % at 10 µM; TMEM16A/YFP HEK293, Fluo4 calcium mobilization;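 active = duplicate-averaged calcium signal over 20% of the ionomycin maximum, relative to buffer baseline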;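 also: each well's signal is peak minus trough fluorescence divided by its pre-addition baseline; 0% = buffer wells and 100% = ionomycin wells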
YFP-HEK293 quench: acts in parental YFP-HEK293 cells lacking TMEM16A, counter-screen; shares compounds with ANO1 block; iodide YFP quench, ionomycin; YFP ratio F(max-min)/F0 at 10 µM; 2,300 tested, under 10 active;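 active = yellow fluorescent protein signal ratio exceeding the buffer control mean by over 5 SD of those controls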;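 also: ratio is mean of duplicate wells from kinetic YFP trace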
ClC-1 inh: rat ClC-1 inhibition, TMEM16A specificity screen; shares compounds with ANO1 block; CHO ClC-1-YFP, iodide influx fluorescence quench; iodide control reads 0, buffer control 100; ratio percent, % at 10 µM; 2,300 tested, under 10 active; AID 652236;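 active = duplicate-mean ratio percent above the mean of iodide-only control wells, which defines zero, plus 5 of their SD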;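 also: higher percent means stronger block of ClC-1 iodide influx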
* = called active by the depositor; i = inactive; ? = inconclusive; . = not tested or not shown. Most compounds without a hit are left out; they make up all but 3.4% or so of the library.

SMILES | NTR1 agonist | ANO1 activ | MEKK2wt PB1 HTS | MEKK2 mut-MEK5 | MEKK3 PB1 HTS | ANO1 block | TMEM16A reconf | TMEM16A Ca cntr | YFP-HEK293 quench | ClC-1 inh
CCC1(C)Cc2c(sc3nc(NC)n(C)c(=O)c23)CO1 (stereo unspecified) | 1 | i | . | . | . | 25* | i | i | -0.9 | -10
c1ccc2c(c1)OCC(CNCC1COc3ccccc3O1)O2 (stereo unspecified) | -1 | i | 111 | 9 | 104 | i | . | . | . | .
COc1cc(NC(=O)COc2cc(O)c3c(c2)OC(C)(C)CC3=O)cc(OC)c1OC | -2 | i | 100 | 3 | 100 | 100* | 20%* | i | -1.3 | -30
CC(OC(=O)c1ccc(NC(=O)CC#N)cc1)C(=O)Nc1nc(-c2ccccc2)cs1 (stereo unspecified) | 6 | i | . | . | . | 100* | 22%* | i | -0.8 | -4
Cc1ccccc1-n1ccnc1SCC(=O)NCc1ccco1 | 0 | i | 93 | -10 | 97 | i | . | . | . | .
O=C(CCCNS(=O)(=O)c1cccs1)N1CCN(c2ccc(F)cc2)CC1 | 1 | i | 100 | 0 | 91 | i | . | . | . | .
CCN(CC(=O)Nc1ccc(NC(C)=O)cc1)C(=O)COc1ccccc1Cc1ccccc1 | -1 | i | 101 | 1 | 100 | i | . | . | . | .
Cc1ccc(NC(=O)CN2C(=O)N/C(=C/c3ccc(C)o3)C2=O)cc1 | 1 | i | 80 | -10 | 79 | i | . | . | . | .
CCN(CC)c1ccc(N=Cc2ccc(N(CC)CC)cc2O)cc1 | 10 | i | 98 | 0 | 97 | i | . | . | . | .
O=C1N(Cc2ccccc2F)c2ccccc2C12OCCCO2 | 2 | i | 99 | -1 | 98 | 100* | i | i | -1.1 | -9
COc1ccc(N(C)C2=NS(=O)(=O)c3ccccc32)cc1 | 1 | i | 96 | 4 | 99 | 100* | i | i | -1.1 | -2
CCCCNC(=O)C1(NC(=O)Nc2ccc(C)cc2)CCCCC1 | 2 | i | 107 | 2 | 103 | i | . | . | . | .
Cc1nn(C)c(Cl)c1NC(=O)OCc1ccc(Cl)cc1Cl | -2 | i | . | . | . | 25* | i | i | -0.79 | -16
Cc1ccc(S(=O)(=O)N/N=C/c2cc(Br)ccc2O)cc1 | 3 | i | 94 | -8 | 95 | 100* | 20%* | i | -0.89 | -12
CCn1c(C)c(C)c2cc(C(=O)NCCCN3CCN(C)CC3)ccc21 | -1 | i | 99 | 12 | 100 | i | . | . | . | .
COc1ccc(OC)c(C(=O)c2coc3ccc(O)cc23)c1 | -1 | i | 85 | -6 | 88 | 25* | i | i | -0.84 | -2
CCN(Cc1ccccc1)C(c1ccc(C)cc1)c1nnnn1C(C)(C)CC (stereo unspecified) | 2 | i | 106 | 11 | 107 | 100* | i | i | -1.5 | 0
Cc1cc(Nc2n[nH]c(N)c2C#N)ccc1F | -1 | i | 103 | -1 | 99 | i | . | . | . | .
O=C(O)c1ccc(N=Nc2c(O)[nH]c3ccc(Br)cc23)cc1 | 2 | i | 97 | -8 | 99 | i | 17%* | i | -0.77 | -8
CCNc1ccc(C(=O)OCC(=O)NC(=O)NCC(C)C)cc1[N+](=O)[O-] | -1 | i | 98 | 5 | 99 | i | . | . | . | .
COc1ccccc1C(=O)N(Cc1nc(-c2ccc(Cl)cc2)no1)C(C)C | -3 | i | 101 | 1 | 105 | 100* | i | i | -0.92 | -3
CCOC(=O)c1ccccc1NS(=O)(=O)c1ccc(OCC)cc1 | 0 | i | 104 | 6 | 100 | 25* | i | i | -1.2 | -8
CCOC(=O)C1CCN(S(=O)(=O)C(F)(F)c2nc3ccccc3s2)CC1 | 3 | i | 100 | 3 | 104 | 100* | 30%* | i | -0.94 | -11
CC1CCCC(NC(=O)COC(=O)[C@@H](NC(=O)c2ccccc2Cl)C(C)C)C1C (stereo partly specified) | 0 | i | . | . | . | . | . | . | . | .
CCCCn1c(SCC(=O)N2CCCC2)nnc1-c1ccccc1 | -1 | i | 93 | -5 | 97 | 100* | i | i | -1.1 | -11
SMILES | NTR1 agonist | ANO1 activ | MEKK2wt PB1 HTS | MEKK2 mut-MEK5 | MEKK3 PB1 HTS | ANO1 block | TMEM16A reconf | TMEM16A Ca cntr | YFP-HEK293 quench | ClC-1 inh
Cc1cc(C(=O)OCC(=O)Nc2cccc(S(=O)(=O)N(C)C)c2)c2ccccc2n1 | 0 | i | 99 | -5 | 106 | i | i | i | -1.5 | -2
Cc1ccc(C(=O)NN2C(=O)/C(=C/c3cn(C)c4ccccc34)SC2=S)cc1 | . | i | 71 | -1 | 101 | i | . | . | . | .
COc1ccc(S(=O)(=O)NCC2CCCN(Cc3ccccc3C)C2)cc1 (stereo unspecified) | 0 | i | 104 | 2 | 105 | i | . | . | . | .
CC(C)(C)C1CCc2onc(C(=O)Nc3ccc(F)cc3F)c2C1 (stereo unspecified) | 4 | i | 92 | -4 | 96 | 100* | i | i | -1 | -4
O=C(CCC(=O)N1CCN(Cc2ccccc2)CC1)Nc1nnc(C2CCCCC2)s1 | 0 | i | 104 | -5 | 98 | i | . | . | . | .
CCOc1c(Cl)cc(C(=O)Nc2ccccc2C(=O)O)cc1Cl | 10 | i | 94 | -5 | 98 | 100* | 50%* | i | -0.88 | -7
O=C(N/N=C/c1cccc(Oc2ccc([N+](=O)[O-])cc2[N+](=O)[O-])c1)c1cncc(Br)c1 | 8 | i | ? | -24 | ? | i | . | . | . | .
O=C(c1ccccc1Br)N1CCCC(c2nc(-c3cccs3)no2)C1 (stereo unspecified) | 2 | i | 99 | 0 | 102 | 25* | 19%* | i | -1 | -15
COC(=O)c1ccccc1CSc1nsc(/C=C/N(C)C)c1C#N | 2 | i | 103 | -1 | 98 | 25* | 19%* | i | -0.76 | 4
CCn1c(SCC(=O)Nc2cccc(OC)c2)nc2ccccc2c1=O | 1 | i | 109 | 9 | 107 | i | . | . | . | .

Screening data as filed in PubChem.
